Laboratory results: PubChem BioAssay (EPA / NIEHS)
Inconclusive results are not listed. Calls of active or inactive are those of the source. How the source made its calls, unless noted: active means hit-call score of the fitted dose curve at least 0.9, where 1 is the maximum; inactive means score below 0.9.

What was measured:
[1] = CCTE_Harrill_HTTr_Viability_MCF7: CCTE's 6-hour Cell Viability Assessment for the High-Throughput Transcriptomics (HTTr) Platform, in MCF-7 cells cultured in DMEM + 10% fetal bovine serum, Harrill Lab (AID 2284010)
In short: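 MCF-7 cells in DMEM + 10% FBS, 384-well, exposed 6 h to an eight-point dilution series. Membrane integrity scored by high-content imaging of propidium iodide exclusion; bidirectional fit versus DMSO.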

[2] = CCTE_Harrill_HTTr_Apoptosis_MCF7: CCTE's 6-hour Apoptosis Assessment for the High-Throughput Transcriptomics (HTTr) Platform, in MCF-7 cells cultured in DMEM + 10% fetal bovine serum, Harrill Lab (AID 2284011)
In short: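 Apoptosis in MCF-7 cells grown in DMEM with 10% fetal bovine serum was scored after a six hour exposure by high content imaging of caspase-3/7 activation (CellEvent Caspase 3/7 Green), with DMSO serving as negative control and baseline.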

[3] = CCTE_Harrill_HTTr_CellCount_MCF7: CCTE's Cell Proliferation Assessment for the High-Throughput Transcriptomics (HTTr) Platform, Harrill Lab (AID 2284012; active means hit-call score of the fitted dose curve at least 0.9, where 1 is the maximum;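 further: cells exposed to compound for six hours; intended direction is loss of nuclei count meaning fewer cells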)
In short: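 MCF7 cells exposed 6 hours to an eight-point dilution series; Hoechst-stained nuclei counted by high-content imaging. Bidirectional curve fitting against DMSO baseline.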

[4] = molecular target: Nucleoli Translocation, AR (gene 367) (UniProt P10275); experiment: UPITT_HCI_U2OS_AR_TIF2_Nucleoli_Agonist: University of Pittsburgh U2OS Androgen Receptor-Transcriptional Intermediary Factor 2 (AR-TIF2) Agonism High Content Imaging Assay for Nucleoli Translocation (AID 2283998; active means hit-call score of the fitted dose curve at least 0.9, where 1 is the maximum)
Nucleoli Translocation, AR (gene 367), sequence (P10275 whole entry, looked up, the tested form may be a part): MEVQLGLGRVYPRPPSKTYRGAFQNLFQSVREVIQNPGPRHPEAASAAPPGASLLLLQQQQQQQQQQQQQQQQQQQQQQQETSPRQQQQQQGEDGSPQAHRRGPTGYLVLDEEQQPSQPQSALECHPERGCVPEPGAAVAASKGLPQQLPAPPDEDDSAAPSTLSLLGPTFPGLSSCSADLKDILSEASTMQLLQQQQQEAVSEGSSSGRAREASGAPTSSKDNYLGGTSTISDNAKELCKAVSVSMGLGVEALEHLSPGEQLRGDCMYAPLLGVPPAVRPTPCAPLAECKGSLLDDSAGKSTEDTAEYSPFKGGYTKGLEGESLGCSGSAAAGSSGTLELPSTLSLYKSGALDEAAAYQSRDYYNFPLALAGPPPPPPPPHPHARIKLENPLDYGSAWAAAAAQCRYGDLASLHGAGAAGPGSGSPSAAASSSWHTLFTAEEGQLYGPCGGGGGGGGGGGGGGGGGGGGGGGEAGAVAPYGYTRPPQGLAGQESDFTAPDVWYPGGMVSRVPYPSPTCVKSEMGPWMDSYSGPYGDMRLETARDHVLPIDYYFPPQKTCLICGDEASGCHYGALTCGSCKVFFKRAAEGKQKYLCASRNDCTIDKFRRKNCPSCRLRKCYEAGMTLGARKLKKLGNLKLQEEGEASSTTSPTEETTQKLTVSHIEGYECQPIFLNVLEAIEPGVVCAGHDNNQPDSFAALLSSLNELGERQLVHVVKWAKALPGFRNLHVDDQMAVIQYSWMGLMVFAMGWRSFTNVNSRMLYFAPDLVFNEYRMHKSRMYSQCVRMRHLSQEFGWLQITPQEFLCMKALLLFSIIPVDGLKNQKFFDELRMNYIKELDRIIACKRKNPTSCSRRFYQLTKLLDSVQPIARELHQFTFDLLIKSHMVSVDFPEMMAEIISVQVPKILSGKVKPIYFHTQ
In short: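 High-content images quantify nucleolar accumulation of RFP-fused AR in cells also expressing GFP-TIF2; the endpoint is fitted as signal gain versus DMSO controls across final concentrations of 0.195 to 50 uM.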

[5] = molecular target: Ratio of Nucleoli Translocation and Cytoplasm, AR (gene 367) (UniProt P10275); experiment: UPITT_HCI_U2OS_AR_TIF2_Nucleoli_Cytoplasm_Ratio_Agonist: University of Pittsburgh U2OS Androgen Receptor-Transcriptional Intermediary Factor 2 (AR-TIF2) Agonism High Content Imaging Assay for Ratio of Nucleoli Translocation and Cytoplasm (AID 2284000; active means hit-call score of the fitted dose curve at least 0.9, where 1 is the maximum;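 further: hits raise the red nucleolar to cytoplasm ratio above vehicle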)
Ratio of Nucleoli Translocation and Cytoplasm, AR (gene 367), sequence (P10275 whole entry, looked up): as the sequence (P10275 whole entry, looked up, the tested form may be a part) above
In short: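 U2OS cells expressing RFP-tagged human AR and GFP-tagged TIF2 were imaged by high-content fluorescence microscopy. The endpoint is the ratio of nucleolar to cytoplasmic red fluorescence, fitted for gain of signal relative to DMSO. Concentration-response spanned 0.195 to 50 uM final (0.5% DMSO).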

[6] = molecular target: Ratio of Nucleoli Translocation and Cytoplasm, AR (gene 367) (UniProt P10275); experiment: UPITT_HCI_U2OS_AR_TIF2_Nucleoli_Cytoplasm_Ratio_Antagonist: University of Pittsburgh U2OS Androgen Receptor-Transcriptional Intermediary Factor 2 (AR-TIF2) Antagonism High Content Imaging Assay for Ratio of Nucleoli Translocation and Cytoplasm (AID 2283999; active means hit-call score of the fitted dose curve at least 0.9, where 1 is the maximum;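 further: antagonists lower the DHT-driven ratio of nucleolar to cytoplasmic red signal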)
In short: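 U2OS cells co-expressing RFP-tagged human AR and GFP-tagged TIF2, antagonist mode with DHT as baseline. Nucleolar-to-cytoplasmic red fluorescence ratio imaged by high-content microscopy; final compound 20 uM (0.2% DMSO) primary, 0.195–50 uM (0.5% DMSO) concentration-response.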

DIO1 (gene 1733) = experiment: CCTE_GLTED_hDIO1: CCTE's human Deiodinase 1 (DIO1) Inhibition Assay, Great Lakes Toxicology and Ecology Division (GLTED) Lab (AID 2283987; active means hit-call score of the fitted dose curve at least 0.9, where 1 is the maximum;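 further: isolated human DIO1 enzyme in a cell-free setup rather than cells; enzyme activity read as free iodide liberated from substrate via Sandell-Kolthoff colorimetry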)
In short: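 Chemicals are tested on human DIO1 without cells for 3 h. Uninhibited enzyme frees iodide, which speeds cerium(IV) reduction by arsenic and is read by spectrophotometry.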

[7] = CCTE_Shafer_MEA_acute_spike_number: CCTE's Neural Acute Assay for Total Number of Spikes, Shafer Lab (AID 2284008);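 further: curve fitted for decrease in spike count so AC50 reflects inhibitors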
In short: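 Using an adaptive detector set to 8x rms noise, spikes were counted in 40-min windows before and after compound addition (0.03-40 uM) to rat cortical networks at 37 C; the well-level change from baseline was analysed relative to DMSO.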

[8] = CCTE_Shafer_MEA_acute_firing_rate_mean: CCTE's Neural Acute Assay for Mean Firing Rate, Shafer Lab (AID 2284009);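 further: analyzed for loss of signal so actives lower firing rate relative to DMSO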
In short: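 Read-out: well-mean spike rate (spikes/recording length/electrodes), % change from 40 min pre-dose baseline to 40 min with compound. Rat cortical cultures, DIV 13 or 15, 37 C; 0.03-40 uM; DMSO as negative control.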

[9] = CCTE_Shafer_MEA_acute_burst_number: CCTE's Neural Acute Assay for Single-Electrode Bursts, Shafer Lab (AID 2284013)
In short: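 Rat cortical cultures, DIV 13/15; 40 min baseline, then 40 min with compound 0.03-40 uM, 37 C. Spikes: 300-5000 Hz band-pass, threshold 8x rms noise. Readout = % change in single-electrode bursts vs baseline, loss-of-signal fit.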

[10] = CCTE_Shafer_MEA_acute_burst_duration_mean: CCTE's Neural Acute Assay for Mean Burst Duration, Shafer Lab (AID 2284014);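 further: hits are decreases in mean burst duration relative to DMSO controls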
In short: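 Primary rat cortical neurons on 16-electrode MEA wells, treated on DIV 13 or 15 with compound (0.03-40 uM; ≥3 wells each). 40-min baseline and 40-min exposure recordings at 37 C; percent change in mean burst duration per well versus DMSO.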

[11] = CCTE_Shafer_MEA_acute_per_burst_spike_number_mean: CCTE's Neural Acute Assay for Average Number of Spikes Per Burst, Shafer Lab (AID 2284015);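 further: hits are decreases in mean spikes per burst versus baseline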
In short: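 Percent change in mean spikes per single-electrode burst is compared between a 40 min baseline and a 40 min recording with compound (0.03-40 uM). Cultures were rat cortical neurons on MEA plates at DIV 13 or 15, recorded at 37 C, with DMSO as the negative control.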

[12] = CCTE_Shafer_MEA_acute_interburst_interval_mean: CCTE's Neural Acute Assay for Mean Interburst Interval, Shafer Lab (AID 2284016);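 further: percent change of mean interburst interval versus each well's own pre-dose baseline; curves fitted for decrease in interburst interval relative to DMSO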
In short: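 Percent change in mean single-electrode interburst interval was calculated per well from 40 min recordings before and after compound (0.03-40 uM). Recordings were made at 37 C on rat cortical cultures at DIV 13 or 15, with spikes detected at 8x rms threshold.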

[13] = CCTE_Shafer_MEA_acute_burst_percentage_mean: CCTE's Neural Acute Assay for Percentage of Spikes in a Burst, Shafer Lab (AID 2284017);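 further: curve fitted for loss of signal so potency reflects decreased burst percentage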
In short: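 Well-level mean burst percentage from a 40-min recording after compound (0.03-40 uM) expressed as percent change from a 40-min baseline at 37C. Cultures: primary rat cortical neurons on MEA, dosed on DIV 13 or 15; fitted downward relative to DMSO.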

[14] = CCTE_Shafer_MEA_acute_burst_percentage_std: CCTE's Neural Acute Assay for Standard Deviation of Burst Percentage, Shafer Lab (AID 2284018);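 further: fitted in the negative direction so actives lower burst percentage SD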
In short: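 Primary rat cortical neurons on 16-electrode MEA wells were recorded 40 min at baseline (DIV 13 or 15), then 40 min after compound (0.03-40 uM), at 37 C. Well value is SD across electrodes of spikes-in-bursts/total spikes; endpoint is percent change, DMSO-referenced.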

[15] = CCTE_Shafer_MEA_acute_per_network_burst_spike_number_mean: CCTE's Neural Acute Assay for Average Number of Spikes in a Network Burst, Shafer Lab (AID 2284019)
In short: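 Primary rat cortical neurons on 16-electrode MEA wells, DIV 13 or 15, 37 C; 40-min baseline then 40-min recording with compound (0.03-40 uM). Spikes per network burst (total spikes/number of bursts) expressed as percent change from baseline, DMSO reference.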

[16] = CCTE_Shafer_MEA_acute_per_network_burst_spike_number_std: CCTE's Neural Acute Assay for Standard Deviation of Number of Spikes in a Network Burst, Shafer Lab (AID 2284020);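 further: fitted for decrease in spike-number SD versus DMSO so actives lower it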
In short: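 Primary rat cortical neurons on 48-well MEAs (16 electrodes/well) recorded at DIV 13 or 15: 40-min baseline, then 40 min with compound (0.03-40 uM), 37 C. Value is percent change in SD of spikes per network burst, relative to DMSO.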

[17] = CCTE_Shafer_MEA_acute_per_network_burst_electrodes_number_mean: CCTE's Neural Acute Assay for Mean Number of Electrodes in a Network Burst, Shafer Lab (AID 2284021);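 further: curves fitted for decreases only so hits reduce electrodes per burst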
In short: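 Percent change from baseline in average electrode count per network burst, rat cortical cultures on 48-well MEAs; 40-min recordings each side of exposure, DIV 13 or 15; threshold 8x rms noise; DMSO as negative control.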

[18] = CCTE_Shafer_MEA_acute_network_burst_percentage: CCTE's Neural Acute Assay for Percentage of Network Bursts, Shafer Lab (AID 2284022);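 further: curves fitted for loss so actives lower network burst percentage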
In short: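 On DIV 13 or 15, at least three wells of rat cortical neurons per compound are dosed at 0.03-40 uM. Spontaneous firing is detected at 8x rms noise for 40 min before and after dosing at 37 C. The percent change in network-burst spike share is reported.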

Structure (SMILES): Brc1ccccn1
- outcome [1]: inactive
- outcome [2]: inactive
- outcome [3]: inactive

Structure (SMILES): CC1CCCCC1
- outcome [4]: inactive
- outcome [5]: inactive
- outcome [1]: inactive
- outcome [2]: inactive
- outcome [3]: inactive

Structure (SMILES): Cc1cc(=O)[nH]c(C(C)C)n1
- outcome [1]: inactive
- outcome [2]: inactive
- outcome [3]: inactive

Structure (SMILES): CCCCCCCCCc1ccc(OCCO)cc1
- outcome [4]: inactive
- outcome [6]: inactive
- AC50 [5]: 75500 nM (active)
- outcome [1]: inactive
- outcome [2]: inactive
- outcome [3]: inactive

Structure (SMILES): F[Si-2](F)(F)(F)(F)F
- outcome [4]: inactive
- outcome [5]: inactive

Structure (SMILES): NS(=O)(=O)C(F)(F)C(F)(F)C(F)(F)C(F)(F)C(F)(F)C(F)(F)F
- AC50 (DIO1 (gene 1733)): 44300 nM (active)

Structure (SMILES): C=C(C)C(=O)OCC(F)(F)C(F)(F)C(F)(F)C(F)F
- AC50 (DIO1 (gene 1733)): 25500 nM (active)

Structure (SMILES): CC(C)(C)c1cc(CCC(=O)OCC(COC(=O)CCc2cc(C(C)(C)C)c(O)c(C(C)(C)C)c2)(COC(=O)CCc2cc(C(C)(C)C)c(O)c(C(C)(C)C)c2)COC(=O)CCc2cc(C(C)(C)C)c(O)c(C(C)(C)C)c2)cc(C(C)(C)C)c1O
- outcome [1]: inactive
- outcome [2]: inactive
- outcome [3]: inactive

Structure (SMILES): CCN=C1C=CC(=C(c2ccc(N(CC)CC)cc2)c2ccc(N(CC)CC)cc2)c2ccccc21
- AC50 [6]: 4700 nM (active)
- outcome [5]: inactive
- AC50 [7]: 559 nM (active)
- AC50 [8]: 559 nM (active)
- outcome [1]: inactive
- outcome [2]: inactive
- AC50 [3]: 92200 nM (active)
- AC50 [9]: 545 nM (active)
- outcome [10]: inactive
- AC50 [11]: 518 nM (active)
- AC50 [12]: 361 nM (active)
- AC50 [13]: 549 nM (active)
- outcome [14]: inactive
- outcome [15]: inactive
- AC50 [16]: 718 nM (active)
- AC50 [17]: 498 nM (active)
- AC50 [18]: 762 nM (active)

Structure (SMILES): CCCCCCCCCCCCC[N+](C)(C)Cc1ccccc1
- AC50 (DIO1 (gene 1733)): 38700 nM (active)
- outcome [4]: inactive
- AC50 [6]: 13700 nM (active)
- outcome [5]: inactive
- outcome [1]: inactive
- outcome [2]: inactive
- outcome [3]: inactive
